PubChem BioAssay (NCATS)
Where “and” joins values, the source holds several entries; their conditions need not be identical. Equal values may be shown once. Results filed as inconclusive are left out. A number with no mark means an inactive call. Calls of active or inactive are those of the source. Calls come from the whole dose curve; as a rule, active = well fitted curve in the direction sought with a large enough effect; inconclusive = small, poorly fitted or top-dose-only effect, or another doubt; inactive = no such curve, though single readings can be large; an effect the other way counts as inactive or inconclusive.

Columns and labels:
[1] = target: Cellular tumor antigen p53 (Homo sapiens) (UniProt P04637); test: Primary qHTS for small molecule compounds that upregulate eGFP-tagged delta133p53alpha (in N-terminal) cells. (AID 2060322); details: NCI-H358 eGFP-delta133p53alpha fluorescence, 24 h; activation: stronger effect = higher value; note: nearly all actives have a fitted effect of over 75% in size; note: potency is the fitted concentration of half-maximal effect;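 for activation: cells pre-induced with doxycycline then dosed without doxycycline; series mostly up to about 56 µM; 0% = DMSO vehicle and 100% = reference activator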
In short: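 NCI-H358 cells pre-induced 24 h with 10 ng/ml doxycycline for eGFP-delta133p53alpha, plated dox-free and exposed 24 h at 37C to titrated compounds. Fixed, Hoechst-stained; gated GFP peak intensity by laser scanning cytometry, normalized to DMSO (0%) and 57.5 uM 5-azacytidine (100%).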

[2] = target: Aldehyde dehydrogenase, mitochondrial (Homo sapiens) (UniProt P05091); test: qHTS for Inhibitors of the Aldehyde Dehydrogenase Family (ALDH2) Primary screen (AID 2061308);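 note: plate controls were vehicle for no effect and reference inhibitor for full effect; nearly all actives have a fitted effect of over 55% in size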
[3] = target: Retinaldehyde dehydrogenase 3 (Homo sapiens) (UniProt P47895); test: qHTS for Inhibitors of the Aldehyde Dehydrogenase Family (ALDH1A3) Validation screen (AID 2061312); note: % is set by controls: 0 for no effect and ±100 for the full control effect; nearly all actives have a fitted effect of over 45% in size
[4] = target: Retinaldehyde dehydrogenase 3 (Homo sapiens) (UniProt P47895); test: qHTS for Inhibitors of the Aldehyde Dehydrogenase Family (ALDH1A3) Primary screen (AID 2061315);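 note: plate controls were DMSO vehicle for no effect and reference inhibitor for full effect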
[5] = BET inhibitor-based combinations targeting novel dependencies in MECOM-rearranged (r) AML: SET-2 cell line (AID 2202231); details: SET-2 AML cells viability, CellTiter-Glo luminescence, 48 h; viability: stronger effect = lower value, concentration not given here; note: nearly all actives have a fitted effect of over 35% in size; note: potency is the fitted concentration of half-maximal effect;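 for viability: plate controls were DMSO treated cells for no effect and wells without cells for full effect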
In short: (§1)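 Cells were plated at 500 per well and exposed to an 11-point dose series of each drug for 48 hr. Viability was measured by CellTiter-Glo luminescence, normalized to DMSO and empty-well controls, and summarized as AUC and per-cell-line Z-AUC.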

[6] = BET inhibitor-based combinations targeting novel dependencies in MECOM-rearranged (r) AML: OCI-AML3 cell line (AID 2202232); details: Potency: OCI-AML3 viability; note: nearly all actives have a fitted effect of over 35% in size; note: potency is the fitted concentration of half-maximal effect
In short: as §1

[7] = BET inhibitor-based combinations targeting novel dependencies in MECOM-rearranged (r) AML: MV-4-11 cell line (AID 2202233); note: nearly all actives have a fitted effect of over 45% in size; note: potency is the fitted concentration of half-maximal effect
In short: (§2)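 Activity is given as area under the curve and as Z-AUC, mean-centred within each cell line. It comes from 11-point dose curves normalized to DMSO and empty wells. CellTiter-Glo luminescence was read after 48 hr drug exposure of 500 cells/well.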

[8] = BET inhibitor-based combinations targeting novel dependencies in MECOM-rearranged (r) AML: HNT-34 cell line (AID 2202234); note: nearly all actives have a fitted effect of over 35% in size; note: potency is the fitted concentration of half-maximal effect
In short: as §2

[9] = BET inhibitor-based combinations targeting novel dependencies in MECOM-rearranged (r) AML: UCSD-AML1 cell line (AID 2202235); note: nearly all actives have a fitted effect of over 40% in size; note: potency is the fitted concentration of half-maximal effect
In short: as §2

[10] = BET inhibitor-based combinations targeting novel dependencies in MECOM-rearranged (r) AML: AML-194 cell line (AID 2202237; note: nearly all actives have a fitted effect of over 40% in size; note: potency is the fitted concentration of half-maximal effect)
In short: as §1

[11] = BET inhibitor-based combinations targeting novel dependencies in MECOM-rearranged (r) AML: AML-191 cell line (AID 2202236; note: nearly all actives have a fitted effect of over 35% in size; note: potency is the fitted concentration of half-maximal effect)
In short: as §1

Chain of Cellular tumor antigen p53 (Homo sapiens) (P04637 whole entry, looked up): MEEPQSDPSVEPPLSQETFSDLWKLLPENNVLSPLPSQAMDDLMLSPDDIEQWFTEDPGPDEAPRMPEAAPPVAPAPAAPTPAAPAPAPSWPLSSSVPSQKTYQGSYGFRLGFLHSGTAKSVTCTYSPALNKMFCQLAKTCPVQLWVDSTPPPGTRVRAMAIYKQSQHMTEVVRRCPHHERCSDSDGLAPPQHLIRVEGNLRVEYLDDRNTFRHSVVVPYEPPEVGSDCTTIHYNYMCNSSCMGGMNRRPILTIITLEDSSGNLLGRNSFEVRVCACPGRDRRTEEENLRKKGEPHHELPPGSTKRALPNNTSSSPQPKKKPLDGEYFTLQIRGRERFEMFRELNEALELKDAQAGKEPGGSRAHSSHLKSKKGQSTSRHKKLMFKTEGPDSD

Compound: Fc1ccc(CNc2ncnc3ccc(F)cc23)cc1
- activation [1]: -0.393% and 5.25%
- Potency [2]: inactive
- Potency [3]: inactive
- Potency [4]: inactive
- Potency [5]: 2630 nM (active)
- Potency [6]: 4170 nM (active)
- Potency [7]: 5900 nM (active)
- Potency [8]: 16600 nM (active)
- Potency [9]: inactive
- Potency [10]: inactive

Compound: COc1cc2c(cc1OC)CN(CCc1ccc(NC(=O)c3cccc4c(=O)c5cccc(OC)c5[nH]c34)cc1)CC2
- activation [1]: -17.9%
- Potency [2]: inactive
- Potency [3]: inactive
- Potency [4]: inactive
- viability [5]: 111%
- Potency [6]: inactive
- Potency [7]: inactive
- Potency [8]: inactive
- Potency [9]: inactive
- Potency [11]: inactive
- Potency [10]: inactive

Compound: CC(=O)c1cnc2ccc(-c3cc(Cl)c(O)c(Cl)c3)nc2c1NC1CCC(CN(C)C)CC1 (stereo unspecified)
- Potency [1]: 153 nM (active) and 195 nM (active)
- activity change, negative = inhibition [2]: 21.4% [at 11.2 µM]
- activity change, negative = inhibition [3]: 24.3% [at 20.1 µM]
- activity change, negative = inhibition [4]: 9.88% [at 11.2 µM]
- Potency [5]: 60.5 nM (active)
- Potency [6]: 121 nM (active)
- Potency [7]: 17.1 nM (active)
- Potency [8]: 48.1 nM (active)
- Potency [9]: 27 nM (active)
- Potency [11]: 48.1 nM (active)
- Potency [10]: 60.5 nM (active)

Compound: O=C(c1ccc(C(=O)N2CCC(N3CCCC3)CC2)c(Nc2ccccc2)c1)N1CCC(N2CCCC2)CC1
- activation [1]: 3.03% and -7.82%
- Potency [2]: inactive
- Potency [3]: inactive
- Potency [4]: inactive
- viability [5]: 111%
- Potency [6]: inactive
- Potency [7]: 9340 nM (active)
- Potency [8]: inactive
- Potency [9]: inactive
- Potency [11]: inactive
- Potency [10]: inactive

Compound: CN1CCN(Cc2ccc(NC(=O)Nc3ccc(Oc4cc(NC(=O)C5CC5)ncn4)cc3)cc2C(F)(F)F)CC1
- Potency [1]: 968 nM (active)
- Potency [2]: inactive
- Potency [3]: inactive
- Potency [4]: inactive
- Potency [5]: 742 nM (active)
- Potency [6]: 372 nM (active)
- Potency [7]: 3.7 nM (active)
- Potency [8]: 46.8 nM (active)
- Potency [9]: 372 nM (active)
- Potency [11]: 590 nM (active)
- Potency [10]: 833 nM (active)

Compound: OC[C@H]1O[C@@H](Oc2cc(O)cc(/C=C/c3ccc(O)cc3)c2)[C@H](O)[C@@H](O)[C@@H]1O
- activation [1]: -6.21%
- Potency [2]: inactive
- Potency [3]: inactive
- Potency [4]: inactive
- viability [5]: 115%
- Potency [6]: inactive
- Potency [7]: inactive
- Potency [8]: inactive
- Potency [9]: inactive
- Potency [11]: inactive
- Potency [10]: inactive

Compound: COc1cccc(-c2cc(F)ccc2C2Cc3nc(N)nc(C)c3C(=O)N2)n1 (stereo unspecified)
- activation [1]: 2.86%
- Potency [2]: inactive
- Potency [3]: inactive
- Potency [4]: inactive
- Potency [5]: 74.2 nM (active)
- Potency [6]: 66.1 nM (active)
- Potency [7]: 41.7 nM (active)
- Potency [8]: 132 nM (active)
- Potency [9]: 105 nM (active)
- Potency [11]: 93.4 nM (active)
- Potency [10]: 93.4 nM (active)
